Consider 31 compounds from PubChem BioAssay (NCATS).

Records with an inconclusive call do not appear. Where a call stands in place of a potency, no number is given. Activity calls are given as the source filed them. Calls follow the shape of the dose curve; as a rule, active = well fitted inhibition curve with a large enough effect; inconclusive = small, poorly fitted or top-dose-only effect; inactive = flat fitted curve, though single readings scatter.
Potency is read from the fitted curve at half-maximal effect.

This assay in a line: High Content Imaging Cell-Based qHTS for Inhibitors of the mTORC1 Signaling Pathway in MEF (Tsc2-/-, p53-/-) Cells (AID 2666).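 Also: percent of cells scored positive for phospho-rpS6 Ser235/236 immunostaining by imaging.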 The settings on record: series mostly up to 38.3 µM. An excerpt: NIH Molecular Libraries Probe Production Centers Network [MLPCN]
NIH Chemical Genomics Center [NCGC]
Assay Submitter (PI): Blenis, John; Hoffman, Greg; Harvard University
NCGC Assay Overview: Thee mammalian target of rapamycin (mTOR) is an intracellular serine/threonine kinase Aberrant regulation of mTOR signaling plays a causative role in a number of human diseases, including cancer, benign tumors such as lymphangioleiomyomatosis (LAM) and Tuberous Sclerosis Complex (TSC), and metabolic diseases such as diabetes and obesity. This project aims to identify inhibitors of ribosomal protein S6 (rpS6) phosphorylation. The phosphorylation of rpS6 is a key event downstream of mTOR activation. The assay uses a phospho-specific antibody of phospho-rpS6 to detect inhibitors of mTOR activation. Mutations in the Tsc1 and Tsc2 genes are the underlying genetic lesions responsible for TSC, causing constitutive activation of the mTORC1 pathway and leading to profound effects on cell metabolism. Aberrant metabolism in cancer has recently received significant attention as a target to develop therapeutic agents in the treatment of cancer1. As Tsc2-/- cells have lost the ability to respond to energy and growth factor deprivation, these cells are unable to properly down regulate cellular biosynthetic processes in response to metabolic stress, and are thus extremely sensitive to glucose deprivation-induced death.2 A central goal of this project is to explore the unique cell survival and metabolic properties of cells with Tsc1 or Tsc2 by screening for compounds that selectively target the Tsc2-/- MEFs by screening both Tsc2-/- and WT MEF cell lines. We hope to better understand these aspects of TSC physiology in order to exploit them for therapeutic benefit.
NCGC IN Cell Assay Protocol:
For quantitative high throughput analysis of mTORC1 signaling, we developed a cell-based assay for immuno-fluorescence based detection of rpS6 phosphorylation on the Acumen Explorer that will be used a platform for the primary small molecule screen. Mouse embryonic fibroblasts (MEFs) are cultured in 1536-well plates using DMEM + 10% FBS. Twenty-four hrs after plating, test compounds (solubilized in DMSO) are delivered and incubated with the cells for 24 hrs at 37 degree Celsius. Following the incubation, media with compound is aspirated and the cells are fixed in 4% paraformaldehyde (PFA) containing PBS + 0.2% TX-100. Next, PFA is aspirated, cells are washed two times with PBS plus 0.2% TX-100 and the cells are blocked for 1 hr at room temperature (blocking buffer: LiCOR Blocking Buffer plus 0.2% TX-100). This is followed by aspiration and staining with Alexa-488 conjugated-phospho-rpS6 Ser235/236 antibody for 2 hours at room temperature (Cell Signaling Technology # 4803, 1:50 dilution in blocking buffer). Cells are washed two times with PBS plus 0.2% TX-100, and stained with 10 uM propidium iodide (PI) for 20-25 minutes for cell number measurement (1:500 dilution of Hoescht staining is also added for IN Cell imaging). Active wells which are selected (based on Acumen results) are imaged on the IN Cell 1000 (GE Healthcare) using the D360/40X and HQ480/40X excitation filters for the Hoechst and Alexa-488 cytoplasmic stains, respectively. The fluorescence emission filters used were HQ460/40M and HQ535/50M for the Hoechst and Alexa-488 cytoplasmic stains, respectively. The normalized phospho-S6 staining is calculated as the ratio of […] for the single concentration rapamycin control ([…] nM) and DMSO columns. […] Inhibition of the pathway is defined based on the normalized phospho-S6 intensity in rapamycin treated cells. Each treatment is reported as the % positive cells in the well, where thresholds are defined by selecting wells with the highest and lowest signal and differentiating between the % non-active and % active populations. […]
For the compound `O=c1[nH]c2ccccc2n1CCCN1CCC(n2c(=O)[nH]c3cc(Cl)ccc32)CC1`, the Potency entry was “inactive”.
The result for `CC[C@@H](CO)NC(=O)[C@@H]1C=C2c3cccc4c3c(cn4C)C[C@H]2N(C)C1` reads “inactive”; that for `C=C(C)[C@H]1Cc2c(ccc3c2O[C@@H]2COc4cc(OC)c(OC)cc4[C@@H]2C3=O)O1`, “inactive”; that for `Cc1cc2c(C(C)C)c(O)c(O)c(C=O)c2c(O)c1-c1c(C)cc2c(C(C)C)c(O)c(O)c(C=O)c2c1O`, 2.61 µM (active).
The result for `CC(C)=CCOc1c2occc2cc2ccc(=O)oc12` reads “inactive”; that for `CC(=O)[C@H]1CC[C@H]2[C@@H]3CC[C@H]4C[C@H](O)CC[C@]4(C)[C@H]3C(=O)C[C@]12C`, “inactive”; that for `CCC1(C2=NCCN2)Cc2ccccc2O1` (stereo unspecified), “inactive”.
With `NN=C(N)N`, the Potency result was “inactive”.
The result for `Cc1cccc(C)c1NC(=O)CN1CCCC1=O` reads “inactive”; that for `C[C@@H]1O[C@@H](O[C@H]2C[C@@H](O)[C@]3(CO)[C@H]4[C@H](O)C[C@]5(C)[C@@H](C6=CC(=O)OC6)CC[C@]5(O)[C@@H]4CC[C@]3(O)C2)[C@H](O)[C@H](O)[C@H]1O`, “inactive”.
Regarding `COc1ccc(C(CN(C)C)C2(O)CCCCC2)cc1` (stereo unspecified), the Potency entry is “inactive”.
To `Cc1cccc(C)c1NC1=NCCCS1` belongs “inactive”; to `N#CC(C#N)=Cc1ccc(O)c(O)c1`, “inactive”.
With `Cc1ccc(S(=O)(=O)N[C@@H](CCCCN)C(=O)CCl)cc1`, the Potency entry was “inactive”.
To `CC(O)(CS(=O)(=O)c1ccc(F)cc1)C(=O)Nc1ccc(C#N)c(C(F)(F)F)c1` (stereo unspecified) belongs “inactive”; to `CCCC(C)(COC(N)=O)COC(=O)NC(C)C` (stereo unspecified), “inactive”.
For `COC[C@H]1OC(=O)c2coc3c2[C@@]1(C)C1=C(C3=O)C2CCC(=O)[C@@]2(C)C[C@H]1OC(C)=O` (stereo partly specified), the Potency entry was “inactive”.
`CCCN1CCC[C@@H]2Cc3[nH]ncc3C[C@H]21`: the Potency entry was “inactive”.
The result for `CC[C@@H](CO)NC(=O)[C@@H]1C=C2c3cccc4[nH]cc(c34)C[C@H]2N(C)C1` reads “inactive”.
Take `NCC(O)c1ccc(O)cc1` (stereo unspecified): the Potency entry is “inactive”.
With `O=C1NCN(c2ccccc2)C12CCN(CC1COc3ccccc3O1)CC2` (stereo unspecified), the Potency entry is “inactive”.
`NCC1(CC(=O)O)CCCCC1`: the Potency result is “inactive”.
Regarding `COc1ccccc1N1CCNCC1`, the Potency result is “inactive”.
To `CCCN1CCC[C@@H]2Cc3nc(N)ncc3C[C@H]21` belongs “inactive”; to `CC(=O)[C@H]1CC[C@H]2[C@@H]3CC[C@H]4C[C@](C)(O)CC[C@]4(C)[C@H]3CC[C@]12C`, “inactive”; to `CNCC(O)c1ccc(O)cc1` (stereo unspecified), “inactive”.
The result for `Cc1ncc(CNC(=O)N(CCCl)N=O)c(N)n1` reads “inactive”; that for `Nc1ccncc1`, “inactive”; that for `c1ccc(C2CC2)c(OCC2=NCCN2)c1`, “inactive”.
To `NCC(CC(=O)O)c1ccc(Cl)cc1` (stereo unspecified) belongs “inactive”; to `CC(CCc1ccccc1)NC(C)C(O)c1ccc(O)cc1` (stereo unspecified), “inactive”.
